# PubChem BioAssay AID1159580 (chemical genetic matrix, 2015)
# Screen size: about 5,500 compounds; about 2,000 (36%) were called active. About 18% were inconclusive and are not listed. The list shows a part of the results. Unmarked numbers belong to inactive results. Cut-off read from the data, not from the text of the source: active = normalized growth mostly below about 0.91 (no sharp cut-off); inconclusive = no clear call, values can overlap the other calls; inactive = mostly above about 0.92.
# Assay: chemical genetic growth profiling, strain panel (AID 1159580);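 note: tested at 20 µM; growth read once vehicle control cultures reached saturation at 30 °C; 1 = growth at the plate median or of vehicle wells; lower values mean less growth of the strain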
# Settings: S. cerevisiae deletion strains, growth OD
structure (smiles),measurement,setting,value
CN(C)c1nc(=S)ss1,normalized growth,"locus YAR019C, strain CDC15, hits give low values",0.83 (active)
same,normalized growth,"locus YBL105C, strain PKC1, hits give low values",0.91
same,normalized growth,"locus YBR135W, strain CKS1, hits give low values",0.865 (active)
same,normalized growth,"locus YBR136W, strain MEC1, hits give low values",0.883 (active)
same,normalized growth,"locus YBR160W, strain CDC28, hits give low values",0.882 (active)
same,normalized growth,"locus YDL017W, strain CDC7, hits give low values",0.896 (active)
same,normalized growth,"locus YDL028C, strain MPS1, hits give low values",0.839 (active)
same,normalized growth,"locus YDL101C, strain DUN1, hits give low values",0.937
same,normalized growth,"locus YDL108W, strain KIN28, hits give low values",0.878 (active)
same,normalized growth,"locus YDL132W, strain cdc53, hits give low values",0.687 (active)
same,normalized growth,"locus YDL214C, strain PRR2, hits give low values",0.332 (active)
same,normalized growth,"locus YDR052C, strain DBF4, hits give low values",0.886 (active)
same,normalized growth,"locus YDR054C, strain cdc34, hits give low values",0.569 (active)
same,normalized growth,"locus YDR226W, strain ADK1, hits give low values",0.865 (active)
same,normalized growth,"locus YDR477W, strain SNF1, hits give low values",0.319 (active)
same,normalized growth,"locus YER123W, strain YCK3, hits give low values",0.186 (active)
same,normalized growth,"locus YER133W, strain GLC7, hits give low values",0.211 (active)
same,normalized growth,"locus YFL009W, strain cdc4, hits give low values",0.732 (active)
same,normalized growth,"locus YFL029C, strain CAK1, hits give low values",0.747 (active)
same,normalized growth,"locus YFR003C, strain YPI1, hits give low values",0.905
same,normalized growth,"locus YFR019W, strain FAB1, hits give low values",0.221 (active)
same,normalized growth,"locus YFR028C, strain CDC14, hits give low values",0.894
same,normalized growth,"locus YGR040W, strain KSS1, hits give low values",0.47 (active)
same,normalized growth,"locus YGR052W, strain FMP48, hits give low values",0.349 (active)
same,normalized growth,"locus YGR092W, strain DBF2, hits give low values",0.111 (active)
same,normalized growth,"locus YHR030C, strain SLT2, hits give low values",0.576 (active)
same,normalized growth,"locus YHR079C, strain IRE1, hits give low values",0.204 (active)
same,normalized growth,"locus YHR082C, strain KSP1, hits give low values",0.464 (active)
same,normalized growth,"locus YHR205W, strain SCH9, hits give low values",0.493 (active)
same,normalized growth,"locus YIL147C, strain SLN1, hits give low values",0.825 (active)
same,normalized growth,"locus YJL095W, strain BCK1, hits give low values",0.327 (active)
same,normalized growth,"locus YJL128C, strain PBS2, hits give low values",0.876
same,normalized growth,"locus YJL157C, strain FAR1, hits give low values",0.199 (active)
same,normalized growth,"locus YJR016C, strain ILV3, hits give low values",0.715 (active)
same,normalized growth,"locus YJR066W, strain TOR1 (second series), hits give low values",0.262 (active)
same,normalized growth,"locus YJR066W, strain TOR1, hits give low values",0.324 (active)
same,normalized growth,"locus YKL048C, strain ELM1, hits give low values",0.228 (active)
same,normalized growth,"locus YKL067W, strain YNK1, hits give low values",0.197 (active)
same,normalized growth,"locus YKL101W, strain HSL1, hits give low values",0.205 (active)
same,normalized growth,"locus YKL193C, strain SDS22, hits give low values",0.84 (active)
same,normalized growth,"locus YKL203C, strain TOR2, hits give low values",0.342 (active)
same,normalized growth,"locus YLR113W, strain HOG1, hits give low values",0.351 (active)
same,normalized growth,"locus YLR133W, strain CKI1, hits give low values",0.232 (active)
same,normalized growth,"locus YLR403W, strain SFP1, hits give low values",0.116 (active)
same,normalized growth,"locus YML070W, strain DAK1, hits give low values",0.199 (active)
same,normalized growth,"locus YMR001C, strain CDC5, hits give low values",0.87 (active)
same,normalized growth,"locus YMR205C, strain PFK2 (second series), hits give low values",0.229 (active)
same,normalized growth,"locus YMR277W, strain FCP1, hits give low values",0.827 (active)
same,normalized growth,"locus YNL006W, strain LST8, hits give low values",0.501 (active)
same,normalized growth,"locus YNL020C, strain ARK1, hits give low values",0.189 (active)
same,normalized growth,"locus YNL161W, strain CBK1, hits give low values",0.869 (active)
same,normalized growth,"locus YNL183C, strain NPR1, hits give low values",0.341 (active)
same,normalized growth,"locus YNL207W, strain RIO2, hits give low values",0.865 (active)
same,normalized growth,"locus YNL222W, strain SSU72, hits give low values",0.861 (active)
same,normalized growth,"locus YNL307C, strain MCK1 (second series), hits give low values",0.162 (active)
same,normalized growth,"locus YOL078W, strain AVO1, hits give low values",0.807 (active)
same,normalized growth,"locus YOL136C, strain PFK27, hits give low values",0.165 (active)
same,normalized growth,"locus YOR061W, strain CKA2, hits give low values",0.217 (active)
same,normalized growth,"locus YOR119C, strain RIO1, hits give low values",0.325 (active)
same,normalized growth,"locus YOR231W, strain MKK1, hits give low values",0.211 (active)
same,normalized growth,"locus YOR329C, strain SCD5, hits give low values",0.88 (active)
same,normalized growth,"locus YPL031C, strain PHO85, hits give low values",0.21 (active)
same,normalized growth,"locus YPL153C, strain RAD53, hits give low values",0.16 (active)
same,normalized growth,"locus YPL204W, strain HRR25, hits give low values",0.202 (active)
same,normalized growth,"locus YPL209C, strain IPL1, hits give low values",0.872 (active)
same,normalized growth,"locus YPL256C, strain CLN2, hits give low values",0.393 (active)
same,normalized growth,"locus YPR025C, strain CCL1, hits give low values",0.881 (active)
same,normalized growth,"locus YPR106W, strain ISR1, hits give low values",0.934
same,normalized growth,"locus YPR111W, strain DBF20, hits give low values",0.913
same,normalized growth,"strain NNK1, hits give low values",0.921
same,normalized growth,"strain TSCII, hits give low values",0.706 (active)
